Screens deposited in PubChem BioAssay by several laboratories.
Bim-Mcl-1: inhibitors of Bim-Mcl-1 interaction, human. Bead-based flow cytometry, Bim peptide-Mcl-1 binding. 190,000 tested, 0.1% active. inhibition, % at 10 µM; in the data active = inhibition above about 40%
Target sequence (Q07820 whole entry, looked up): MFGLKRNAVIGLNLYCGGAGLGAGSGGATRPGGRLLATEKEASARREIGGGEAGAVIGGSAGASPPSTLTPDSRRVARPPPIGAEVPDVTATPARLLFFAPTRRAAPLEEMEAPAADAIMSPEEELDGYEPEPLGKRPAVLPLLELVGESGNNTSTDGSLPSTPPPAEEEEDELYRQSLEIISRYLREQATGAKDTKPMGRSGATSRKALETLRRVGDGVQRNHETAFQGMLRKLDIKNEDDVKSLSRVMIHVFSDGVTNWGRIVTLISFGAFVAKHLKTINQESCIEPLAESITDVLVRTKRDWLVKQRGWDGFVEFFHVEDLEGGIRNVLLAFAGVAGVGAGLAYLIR
Mcl1-Bid inh: Mcl-1/Bid interaction inhibition; Q07820; TR-FRET Mcl-1/Bid-Dy647 peptide binding, 1536-well; inhibition, % at 21.7 µM; 220,000 tested, 0.97% active; AID 1021;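 active = compounds that cut the binding signal by more than half at the single screening dose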;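 also: His-tagged Mcl-1 with europium anti-His antibody binding Bid BH3 peptide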
MCL1 BIM primary: disrupts human MCL1 binding to BIM-BH3 peptide | inhibition, % at 10.9 µM | AID 2057 | 320,000 tested, 0.68% active | GST-MCL1 / FITC-Bim-BH3 fluorescence polarization | Q07820;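 active = inhibition above the mean inhibition of all tested compounds plus 3 SD, set per campaign, cut at about 40% in these data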;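 also: higher means more loss of mP so more displacement of Bim peptide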
Mcl1 Noxa PPI: Mcl-1/Noxa interaction inhibition | Q07820 | TR-FRET Mcl-1/Noxa peptide binding, 2 h | inhibition, % at 21.7 µM | 220,000 tested, 1.5% active | AID 1022;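 active = compounds that cut the protein-peptide binding signal by more than 50% relative to plate controls in a single-dose test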;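 also: His-tagged Mcl-1 with rhodamine Noxa BH3 peptide and terbium anti-His antibody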
BCLXL inh confirm: counter-screen for MCL1 inhibitors: confirmation of human Bcl-xL inhibitors. 1,700 tested, 54% active. shares compounds with MCL1 BIM primary. inhibition, % at 10.9 µM. GST-Bcl-xL / FITC-Bim BH3 peptide FP binding;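 active = inhibition above a cutoff equal to the mean inhibition of all tested compounds plus 3 SD, cut at about 30% in these data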
MCL1 inh confirm: confirmation of human MCL1 and BIM-BH3 interaction inhibitors. shares compounds with MCL1 BIM primary. GST-MCL1 / FITC-Bim-BH3 fluorescence polarization. inhibition, % at 10.9 µM. 1,700 tested, 61% active. AID 2168;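 active = inhibition above the average of all tested compounds plus 3 SD, cut at about 40% in these data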
Hits are given with their value; – = inactive; · = no result given; + = active, no number. A selection: hits, their analogues and other compounds. The true share with any hit is near 2%.

SMILES | Bim-Mcl-1 | Mcl1-Bid inh | MCL1 BIM primary | Mcl1 Noxa PPI | BCLXL inh confirm | MCL1 inh confirm
CC1C(=O)C(C)C(c2cc(Cl)ccc2O)NC1c1cc(Cl)ccc1O (stereo unspecified) | · | · | – | · | · | ·
COc1cccc(N2CCN(CC(=O)Nc3ccc(S(=O)(=O)N4CCCCCC4)cc3)CC2)c1 | · | · | – | · | · | ·
CCOC(=O)c1sc2nc3c(cc2c1N)COC(C(C)C)C3 (stereo unspecified) | – | – | – | – | · | ·
CC1(C)Cc2c(c(-c3ccco3)[nH]c(=O)c2C#N)CS1 | – | – | 148 | – | 94 | 125
O=C(N1CCOCC1)N1CCC(n2nnc3cc(F)ccc32)CC1 | – | – | 87 | – | 54 | 62
C=CCn1c(CSc2ccccc2[N+](=O)[O-])n[nH]c1=S | · | · | 46 | · | – | 46
CCN(CC)S(=O)(=O)c1cccc(C(=O)N/N=C2\CCCC(=O)C2)c1 | · | – | 56 | – | – | –
Cc1ccc(/C=N/n2c(-c3cccs3)n[nH]c2=S)cc1 | – | – | – | – | · | ·
COc1cc(/C=C/C(=O)OCC(=O)Nc2c(C)n(C)n(-c3ccccc3)c2=O)cc(OC)c1OC | · | · | – | · | · | ·
CC(=O)Oc1ccc(N2C(=O)C3C(C2=O)C(C(=O)c2ccc(Cl)cc2)N2CCCC32)cc1 (stereo unspecified) | · | – | 74 | – | 66 | 86
CC1(C)Cc2c(c(-c3ccccc3)[nH]c(=O)c2C#N)CS1 | – | – | – | – | · | ·
O=C(CSc1ccc([N+](=O)[O-])cc1)NNC(=O)c1ccccc1F | · | · | – | · | · | ·
COCCNc1nnc(SCC(=O)NNC(=O)c2ccc([N+](=O)[O-])cc2)s1 | · | · | 75 | · | – | –
COc1ccccc1C(NC(C)=O)c1cc(Cl)c2cccnc2c1O (stereo unspecified) | · | · | – | · | · | ·
CCN1CCc2nc3sc(C(=O)Nc4cccnc4Cl)c(N)c3cc2C1 | · | · | 54 | · | – | –
COC1CCN(C(=O)CC2C(=O)NCCN2CC(C)(C)C)CC1 (stereo unspecified) | – | – | 50 | – | – | –
CC(C)(C)c1ccc(C(=O)Nc2cccc3c(=O)[nH][nH]c(=O)c23)cc1 | – | – | 43 | – | 42 | 47
CC(=O)Nc1nc2n(n1)C(c1ccccc1)C=C(c1ccccc1)N2 (stereo unspecified) | – | – | 53 | – | 57 | 80
O=C1CN(C(=O)NCCC(=O)NC2CCCCC2)c2ccccc2N1 | · | · | 69 | · | – | –
COC(=O)N/N=C/c1cc(N=Nc2ccccc2Cl)ccc1O | · | – | – | 88 | · | ·
CCC(=O)Nc1nc2n(n1)C(c1ccc(OC)cc1)C=C(c1ccccc1)N2 (stereo unspecified) | – | – | 60 | – | 75 | 92
O=C1c2cccc(O)c2C(=O)c2c(O)cc(CO)cc21 | · | · | 100 | · | 81 | 100
CS(=O)(=O)Nc1nc2n(n1)C(c1ccccc1)C=C(c1ccc(Br)cc1)N2 (stereo unspecified) | – | – | 181 | – | 134 | 164
Cc1ccc(C(C(=O)Nc2ccc3c(c2)OCO3)N(C)C(=O)/C=C\c2ccc3c(c2)OCO3)cc1 (stereo unspecified) | – | – | – | – | · | ·
S=C(Nc1ccc(N2CCOCC2)cc1)Nc1ccc2nc(-c3ccco3)c(-c3ccco3)nc2c1 | – | – | + | 81 | 118 | 150
SMILES | Bim-Mcl-1 | Mcl1-Bid inh | MCL1 BIM primary | Mcl1 Noxa PPI | BCLXL inh confirm | MCL1 inh confirm
O=C(c1ccco1)N1CCC(c2nc3c(nnn3Cc3ccc(F)cc3)c(=O)[nH]2)CC1 | · | · | – | · | · | ·
CCN1C(=O)N(CC)C2C1N(CO)C(=O)N2CO (stereo unspecified) | – | – | – | – | · | ·
Cc1ccc(NC(=S)NNc2ccc([N+](=O)[O-])cc2S(=O)(=O)Nc2ccccc2C(=O)O)cc1C | – | – | 40 | 87 | – | –
COc1ccc(N=C2NC(=O)/C(=C/C=C/c3ccccc3)S2)cc1 | · | – | – | – | · | ·
CCOc1ccc(NS(=O)(=O)c2c(C(=O)N3CCCCCC3)c(C)n(C)c2C)cc1 | · | · | – | · | · | ·
COc1ccccc1NC(=O)CSc1sc2c(O)cc(=O)[nH]c2c1C#N | · | · | 45 | · | – | –
CCOC(=O)c1sc(=S)n(-c2ccc3c(c2)OCO3)c1N | – | – | 49 | – | – | –
